The structures appear in SMILES notation. Results filed as inconclusive are left out. A call without a number means that no potency is given here. Active and inactive are the calls of the source. Calls come from the whole dose curve; as a rule, active = well fitted activation curve with a large enough effect in the repeat runs; inconclusive = weak or mixed curves; inactive = flat fitted curve, though single readings scatter.

The assay is described as follows: A CellTox Green Cytotoxicity Assay to monitor cytotoxicity in HepG2 cells - 8 hour (AID 1224890). Note: nearly all actives have a fitted effect of over 45% in size. To be noted: CellTox Green fluorescence; series mostly up to 76.8 µM. An excerpt:
National Center for Advancing Translational Sciences [NCATS]
NIH Chemical Genomics Center [NCGC]
U.S. Environmental Protection Agency [EPA]
National Institutes of Environmental Health Sciences [NIEHS]
National Toxicology Program [NTP]
Cell-based models are critical for drug discovery. Determining the natural cytotoxic effects resulting from test compounds is an essential research activity. A CellTox Green Cytotoxicity Assay to monitor cytotoxicity in real time of continues cell culture during 40 hours of the compound treatment was used to screen Tox21 10K library compounds in HepG2 cells. CellTox Green Cytotoxicity Assay is a nonlytic, homogeneous, biofluorescent method to measure cytotoxicity in cell culture after experimental manipulation. The assay system uses a proprietary asymmetric cyanine dye that is excluded from viable cells but preferentially stains the dead cell's DNA. […] Viable cells produce no appreciable increases in fluorescence. Therefore, the fluorescence signal produced by the binding interaction with dead cell DNA is proportional to cytotoxicity.
The mixture of HepG2 cell suspension and reagents were dispensed at 600cells/6 ul/well in 1536-well tissue culture treated black solid bottom plates using a Multidrop dispenser. After the assay plates were incubated at a 37 C/5% CO2 incubator for 5 hours, 23 nL of compounds dissolved in DMSO, positive and negative controls was transferred to the assay plate by a pintool work station. The plates were incubated at 37 C for 40 hours. The fluorescence intensity were measured at 0h, 8h, 16h, 24h, 32h and 40h time points using ViewLux plate reader during compound treatment.
For `Cn1c(=O)c2c(ncn2CC(=O)O)n(C)c1=O`, the Potency entry is “inactive”. Then `C[Si](NC1CCCCC1)(NC1CCCCC1)NC1CCCCC1`, with “inactive”; and `CCCCCCCCCCCC[N+](C)(C)CCCS(=O)(=O)[O-]`, with “inactive”; and `O=C(O)c1snc(Cl)c1Cl`, with “inactive”.

In the case of `CO/N=C1\CN(c2nc3c(cc2F)c(=O)c(C(=O)O)cn3C2CC2)CC1CN` (stereo not given), the Potency result was “inactive”. As for `COc1ccc(CCC(=O)c2c(O)cc(O[C@@H]3O[C@H](CO)[C@@H](O)[C@H](O)[C@H]3O[C@@H]3O[C@@H](C)[C@H](O)[C@@H](O)[C@H]3O)cc2O)cc1O`, the Potency result is “inactive”.

Consider `CN1Cc2cc(C(=O)N3CCC(C4CCNCC4)CC3)ccc2N[C@@H](CC(=O)O)C1=O`, for which the Potency entry was “inactive”.

On to `C[C@]12CCC(=O)C=C1C=C[C@@H]1[C@@H]2CC[C@@]2(C)[C@H]1CC[C@@]21CCC(=O)O1`, for which the Potency entry was “inactive”. `C=CC(C)=CCC=C(C)C`: the Potency result was “inactive”. As for `CCCCCCOC(=O)CCCCCCCC(=O)OCCCCCC`, the Potency result was “inactive”. For `O=C(OCCOCCO)c1ccccc1Nc1cccc(C(F)(F)F)c1`, the Potency entry is “inactive”. For the molecule `CC(=O)CC(c1ccc([N+](=O)[O-])cc1)c1c(O)c2ccccc2oc1=O` (stereo not given), the Potency result is “inactive”. With `C=CC(C)(C)CC(=O)OC`, the Potency entry was “inactive”. The result for `O=C1NCCN1` reads “inactive”. The result for `CC(CCO)CCc1ccccc1` (stereo not given) reads “inactive”; that for `Nc1ccc(S(=O)(=O)O)cc1`, “inactive”; that for `COc1cc2[nH]c(=O)[nH]c(=O)c2cc1OC`, “inactive”. Take `Cc1nc2ccccn2c(=O)c1CCN1CCC(C(=O)c2ccc(F)cc2)CC1`: the Potency result was “inactive”.

For `NC(=O)N(O)[C@@H]1COc2cc(OCc3ccccc3)ccc21`, the Potency entry was “inactive”. Turning to `CC1=NN(c2ccc(C(=O)O)cc2)C(=O)C1`, the Potency result was “inactive”. In the case of `COC(=O)c1cc(Cl)ccc1NS(=O)(=O)C(F)(F)F`, the Potency entry was “inactive”.

For `N#C[C@@H]1C[C@@H]2C[C@@H]2N1C(=O)[C@@H](N)C12CC3CC(CC(O)(C3)C1)C2`, the Potency entry is “inactive”. For the molecule `OC(CCCN1CCCCC1)(c1ccccc1)c1ccccc1`, the Potency result is “inactive”.

For `C[C@@H]1C[C@H]2[C@@H]3CCC4=CC(=O)C=C[C@]4(C)[C@@]3(F)[C@@H](O)C[C@]2(C)[C@H]1C(=O)CO`, the Potency result is “inactive”.

For `C=C(C)C(=O)OCCOC(=O)CC(C)=O`, the Potency result is “inactive”.

As for `O=C(O)c1cccc(O)c1`, the Potency entry was “inactive”. Turning to `Cc1ccccc1N1C(=O)c2cc(S(N)(=O)=O)c(Cl)cc2NC1C` (stereo not given), the Potency entry was “inactive”.

With `CC1=C(/C=C/C(C)=C\C=C\C(C)=C\C(=O)O)C(C)(C)CCC1`, the Potency entry is “inactive”. Consider `COC(=O)CC(=O)C(C)(C)C`, for which the Potency entry is “inactive”. As for `c1ccc(COCc2ccccc2)cc1`, the Potency result was “inactive”. For `C[N+](C)(C)CCOC(N)=O`, the Potency entry is “inactive”. Regarding `O=C(CCCN1CCN(c2ccc(F)cc2)CC1)NC1c2ccccc2CSc2ccccc21` (stereo not given), the Potency result is “inactive”. Take `CCc1cccc(N(C)C(N)=Nc2cccc3ccccc23)c1`: the Potency entry is “inactive”. Take `CN(C(=O)C(Cl)Cl)c1ccc(OC(=O)c2ccco2)cc1`: the Potency entry is “inactive”. Take `COc1ccc([C@@H]2Sc3ccccc3NC(=O)[C@@H]2O)cc1`: the Potency result is “inactive”. `CSc1ccc(Oc2ccc(S(N)(=O)=O)cc2CN(C)C)cc1C`: the Potency entry is “inactive”. In the case of `O=C(O)c1ccccc1NCCc1ccccc1`, the Potency result is “inactive”. Then `CO[C@H]1C=CO[C@@]2(C)Oc3c(C)c(O)c4c(O)c(c5c(c4c3C2=O)=NC2(CCN(CC(C)C)CC2)N=5)NC(=O)/C(C)=C\C=C/[C@H](C)[C@H](O)[C@@H](C)[C@@H](O)[C@@H](C)[C@H](OC(C)=O)[C@@H]1C`, with “inactive”; and `CC(C)(C)C(=O)O`, with “inactive”. Consider `O=c1[nH]c2ccc(S(=O)CCN3CCC(Cc4ccc(F)cc4)CC3)cc2o1` (stereo not given), for which the Potency entry is “inactive”.

Source of the values: PubChem BioAssay (Tox21).
